# Results from publication PMC10812921, “Transcriptional Coactivator BOB1 (OBF1, OCA-B) Modulates the Specificity of DNA Recognition by the POU-Domain Factors OCT1 and OCT2 in a Monomeric Configuration”.
# Tests used:
# POU1 (OCT1 POU domain) = POU1 (OCT1 POU domain) (human, UniProt P14859 260-458); test: EMSA-SELEX-seq; no BOB1; 20 mM Tris-HCl pH 7.6, 140 mM NaCl, 10% glycerol, 0.5 mM EDTA, 0.05% Triton X-100, 0.1 mg/mL BSA, 0.1 mg/mL poly(dI-dC), 5 mM DTT, room temperature, 20 min; high values mean tight binding; settings: protein: recombinant; dsDNA, one strand shown
# Method in brief: (§1)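 After expression in E. coli BL21, tagged POU-domain proteins were purified under denaturing conditions and then renatured. Each binding reaction held 30 ng protein and 300 ng of a PCR-amplified double-stranded random 35-nt library in 20 μL Tris–HCl pH 7.6 binding buffer, with or without 28 ng coactivator protein, for 20 min at RT. Bands holding complexes were cut from native 6% PAGE, eluted and PCR-amplified across four rounds, and the output was Illumina-sequenced. The value given for binding preference is the share, in percent, of sequenced 8-mers fitting a motif pattern.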
# POU2 (OCT2 POU domain) = target: T1, POU2 (OCT2 POU domain) (human, UniProt P09086 175-386); test: as above; settings: protein: recombinant; dsDNA, one strand shown
# T1 sequence: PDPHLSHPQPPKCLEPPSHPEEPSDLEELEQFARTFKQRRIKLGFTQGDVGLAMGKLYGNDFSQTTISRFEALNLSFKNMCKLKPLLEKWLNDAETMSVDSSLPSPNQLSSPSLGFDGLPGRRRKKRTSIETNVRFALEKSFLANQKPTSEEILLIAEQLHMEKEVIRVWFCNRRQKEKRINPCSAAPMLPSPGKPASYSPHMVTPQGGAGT
# Method in brief: as §1
# [1] = target: POU1 (OCT1 POU domain);BOB1 (OBF1, OCA-B) (human;human, UniProt P14859;Q16633 260-458;1-256, |); test: EMSA-SELEX-seq; with BOB1 (ternary complex band); 20 mM Tris-HCl pH 7.6, 140 mM NaCl, 10% glycerol, 0.5 mM EDTA, 0.05% Triton X-100, 0.1 mg/mL BSA, 0.1 mg/mL poly(dI-dC), 5 mM DTT, room temperature, 20 min; high values mean tight binding; settings: protein: recombinant;recombinant; copies: 1;1; dsDNA, one strand shown
# Method in brief: as §1
# [2] = target: T2, POU2 (OCT2 POU domain);BOB1 (OBF1, OCA-B) (human;human, UniProt P09086;Q16633 175-386;1-256, |); test: as above; settings: protein: recombinant;recombinant; copies: 1;1; dsDNA, one strand shown
# T2 sequence 1: T1 sequence
# T2 sequence 2: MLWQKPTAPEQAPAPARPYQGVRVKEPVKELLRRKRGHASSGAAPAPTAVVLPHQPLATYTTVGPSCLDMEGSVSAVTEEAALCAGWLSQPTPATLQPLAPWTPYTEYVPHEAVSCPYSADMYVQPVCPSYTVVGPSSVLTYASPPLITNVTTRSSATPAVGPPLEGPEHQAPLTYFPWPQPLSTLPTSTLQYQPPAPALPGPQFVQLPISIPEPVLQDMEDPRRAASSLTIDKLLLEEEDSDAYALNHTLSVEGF
# Method in brief: as §1
# POU1 (OCT1 POU domain), sequence (P14859 260-458): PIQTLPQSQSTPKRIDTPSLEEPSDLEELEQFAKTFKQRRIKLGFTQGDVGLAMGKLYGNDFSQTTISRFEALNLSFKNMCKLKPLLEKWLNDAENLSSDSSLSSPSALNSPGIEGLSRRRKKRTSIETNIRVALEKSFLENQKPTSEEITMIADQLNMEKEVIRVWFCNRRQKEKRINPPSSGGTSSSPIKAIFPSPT
Sequence,binding signal (POU1 (OCT1 POU domain)),binding signal (POU2 (OCT2 POU domain)),binding signal [1],binding signal [2]
AAAGTAAC,0.0439 % of ANNNNAAN 8-mers,0.0437 % of ANNNNAAN 8-mers,0.0605 % of ANNNNAAN 8-mers,0.0537 % of ANNNNAAN 8-mers
AAGATAAG,0.045 % of ANNNNAAN 8-mers,0.0593 % of ANNNNAAN 8-mers,0.046 % of ANNNNAAN 8-mers,0.0429 % of ANNNNAAN 8-mers
AAGGAAAG,0.0576 % of ANNNNAAN 8-mers,0.0524 % of ANNNNAAN 8-mers,0.0792 % of ANNNNAAN 8-mers,0.0644 % of ANNNNAAN 8-mers
ATGCCAAG,0.0305 % of ANNNNAAN 8-mers,0.0357 % of ANNNNAAN 8-mers,0.025 % of ANNNNAAN 8-mers,0.0248 % of ANNNNAAN 8-mers
AGTAGAAG,0.0404 % of ANNNNAAN 8-mers,0.0391 % of ANNNNAAN 8-mers,0.0336 % of ANNNNAAN 8-mers,0.0297 % of ANNNNAAN 8-mers
ACCGGAAT,0.0412 % of ANNNNAAN 8-mers,0.0489 % of ANNNNAAN 8-mers,0.0398 % of ANNNNAAN 8-mers,0.0454 % of ANNNNAAN 8-mers
AAAAAAAA,0.11 % of ANNNNAAN 8-mers,0.193 % of ANNNNAAN 8-mers,0.174 % of ANNNNAAN 8-mers,0.13 % of ANNNNAAN 8-mers
ATCATAAT,0.131 % of ANNNNAAN 8-mers,0.164 % of ANNNNAAN 8-mers,0.0706 % of ANNNNAAN 8-mers,0.0636 % of ANNNNAAN 8-mers
AGGCTAAA,0.0381 % of ANNNNAAN 8-mers,0.0414 % of ANNNNAAN 8-mers,0.0363 % of ANNNNAAN 8-mers,0.0454 % of ANNNNAAN 8-mers
ACTGAAAA,0.0313 % of ANNNNAAN 8-mers,0.0363 % of ANNNNAAN 8-mers,0.0328 % of ANNNNAAN 8-mers,0.0363 % of ANNNNAAN 8-mers
AGTGTAAT,0.085 % of ANNNNAAN 8-mers,0.104 % of ANNNNAAN 8-mers,0.0679 % of ANNNNAAN 8-mers,0.0867 % of ANNNNAAN 8-mers
ATTTAAAT,2.83 % of ANNNNAAN 8-mers,2.38 % of ANNNNAAN 8-mers,0.709 % of ANNNNAAN 8-mers,0.832 % of ANNNNAAN 8-mers
AACCAAAC,0.0248 % of ANNNNAAN 8-mers,0.0236 % of ANNNNAAN 8-mers,0.0437 % of ANNNNAAN 8-mers,0.0239 % of ANNNNAAN 8-mers
AGGAGAAT,0.0789 % of ANNNNAAN 8-mers,0.0771 % of ANNNNAAN 8-mers,0.0624 % of ANNNNAAN 8-mers,0.0702 % of ANNNNAAN 8-mers
AGGTCAAA,0.0587 % of ANNNNAAN 8-mers,0.0403 % of ANNNNAAN 8-mers,0.0632 % of ANNNNAAN 8-mers,0.0421 % of ANNNNAAN 8-mers
AGTTTAAT,0.129 % of ANNNNAAN 8-mers,0.156 % of ANNNNAAN 8-mers,0.0882 % of ANNNNAAN 8-mers,0.111 % of ANNNNAAN 8-mers
AGTGTAAC,0.0217 % of ANNNNAAN 8-mers,0.015 % of ANNNNAAN 8-mers,0.0234 % of ANNNNAAN 8-mers,0.0272 % of ANNNNAAN 8-mers
ACGGGAAT,0.0641 % of ANNNNAAN 8-mers,0.0725 % of ANNNNAAN 8-mers,0.0574 % of ANNNNAAN 8-mers,0.0759 % of ANNNNAAN 8-mers
AAGAAAAC,0.0473 % of ANNNNAAN 8-mers,0.0345 % of ANNNNAAN 8-mers,0.0644 % of ANNNNAAN 8-mers,0.0355 % of ANNNNAAN 8-mers
ACATCAAT,0.0435 % of ANNNNAAN 8-mers,0.057 % of ANNNNAAN 8-mers,0.0367 % of ANNNNAAN 8-mers,0.0338 % of ANNNNAAN 8-mers
ATTACAAC,0.0313 % of ANNNNAAN 8-mers,0.042 % of ANNNNAAN 8-mers,0.0258 % of ANNNNAAN 8-mers,0.0223 % of ANNNNAAN 8-mers
AGTATAAC,0.0278 % of ANNNNAAN 8-mers,0.0328 % of ANNNNAAN 8-mers,0.0226 % of ANNNNAAN 8-mers,0.0248 % of ANNNNAAN 8-mers
ATTGTAAC,0.0362 % of ANNNNAAN 8-mers,0.0374 % of ANNNNAAN 8-mers,0.0336 % of ANNNNAAN 8-mers,0.0371 % of ANNNNAAN 8-mers
ACGACAAT,0.029 % of ANNNNAAN 8-mers,0.0299 % of ANNNNAAN 8-mers,0.025 % of ANNNNAAN 8-mers,0.0297 % of ANNNNAAN 8-mers
ATCCTAAT,0.0614 % of ANNNNAAN 8-mers,0.0944 % of ANNNNAAN 8-mers,0.0499 % of ANNNNAAN 8-mers,0.0693 % of ANNNNAAN 8-mers
AAACGAAG,0.045 % of ANNNNAAN 8-mers,0.0483 % of ANNNNAAN 8-mers,0.0589 % of ANNNNAAN 8-mers,0.0528 % of ANNNNAAN 8-mers
AATTCAAG,0.101 % of ANNNNAAN 8-mers,0.0886 % of ANNNNAAN 8-mers,0.0714 % of ANNNNAAN 8-mers,0.0817 % of ANNNNAAN 8-mers
ATTGTAAT,0.312 % of ANNNNAAN 8-mers,0.357 % of ANNNNAAN 8-mers,0.116 % of ANNNNAAN 8-mers,0.137 % of ANNNNAAN 8-mers
AGGGAAAG,0.194 % of ANNNNAAN 8-mers,0.136 % of ANNNNAAN 8-mers,0.222 % of ANNNNAAN 8-mers,0.142 % of ANNNNAAN 8-mers
AACGCAAA,0.147 % of ANNNNAAN 8-mers,0.0978 % of ANNNNAAN 8-mers,0.266 % of ANNNNAAN 8-mers,0.229 % of ANNNNAAN 8-mers
